Active and inactive are the calls of the source. Rule for the calls: active = hit-call score of the fitted dose curve at least 0.9, where 1 is the maximum; inactive = score below 0.9.
Assay: APR_HepG2_P-H2AX_24hr: Apredica 24-hour HepG2 Assay for H2AX Phosphorylation (AID 2282920)
Details: high-content imaging, actives raise or lower the signal
Protocol: APR_HepG2_24hr is a cell-based, multiplexed-readout assay that uses HepG2, a human liver cell line, with measurements taken at 24 hours after chemical dosing in a 384-well plate.APR_HepG2_P-H2AX_24hr is one of 10 assay component(s) measured or calculated from the APR_HepG2_24hr assay. It is designed to make measurements of dna content, a form of viability reporter, as detected with fluorescence intensity signals by HCS Fluorescent Imaging technology.Data from the assay component APR_HepG2_P-H2AX_24hr was analyzed into 1 assay endpoint. This assay endpoint, APR_HepG2_P-H2AX_24hr, was analyzed with bidirectional fitting relative to DMSO as the negative control and baseline of activity. Using a type of viability reporter, measures of protein for gain or loss-of-signal activity can be used to understand the signaling at the pathway-level as they relate to the gene . Furthermore, this assay endpoint can be referred to as a primary readout, because this assay has produced multiple assay endpoints where this one serves a signaling function. To generalize the intended target to other relatable targets, this assay endpoint is annotated to the dna binding intended target family, where the subfamily is cellular response to DNA damage stimulus.
Cells were treated with dimethyl sulfoxide (DMSO) as a solvent control at a final concentration of 0.5% v/v or with compounds in DMSO with a resulting final DMSO concentration of 0.5% v/v. Compound treatment was done at concentrations of 0.39, 0.78, 1.56, 3.12, 6.24, 12.5, 25, 50, 100, and 200 uM in duplicate on each plate. Cells were treated with compounds for 1, 24, or 72 hr. Carbonyl […] m-chloro-phenylhydrazone (CCCP) and taxol were used as positive controls for mitochondrial function and cytoskeletal stability, respectively; DMSO served as the negative control for this experiment. Cells were fixed by the direct addition of 50 uL formaldehyde in Hank's Balanced Salt Solution (HBSS) to a final concentration of 3.7%. After incubation in the fixation medium for 30 min at room temperature (293-298 K), cells were rinsed twice with HBSS and treated with cell permeabilization buffer (16 uL of 0.5% Triton X-100) for 10 min at room temperature (293-298 K) before labeling. For mitochondrial membrane potential and mitochondrial measurements, pre-fixed cells were incubated with 50 uL of MitoTracker Red CMXRos (Invitrogen) at a concentration of 250 nM for 30 min before fixation. In the remaining cases, post-fixed cells were labeled by incubation with a multiplexed mixture of primary antibodies in HBSS for 60 min at room temperature (293-298 K) to detect immunoreactivity of c-Jun (1:500), phospho-histone H3 (1:100), phospho-histone H2A.x (1:200), p53 (1:400), alpha-tubulin (1:200) and Hoechst 33342 (2 ug/mL). Cells were labeled for multiplexed imaging on two separate plates: a) Hoechst 33342, MitoTracker Red, phospho-histone H3, and alpha-tubulin, and b) Hoechst 33342, phospho-histone H2A.x, and c-Jun. A final rinse with HBSS (50 uL) was performed before analysis. The primary and secondary antibodies for the proteins were phospho-histone H3 (rabbit anti-phospho-histone H3 and FITC-donkey anti-rabbit IgG), phospho-histone H2A.x (mouse anti-phospho-histone H2A.x and FITC-donkey anti-mouse IgG), c-Jun (rabbit anti-phospho-c-Jun and Cy3-donkey anti-rabbit IgG), p53 (sheep anti-p53 and Cy5-donkey anti-sheep IgG), alpha-tubulin (mouse anti-alpha-tubulin and Cy5-donkey anti-mouse IgG). These antibodies are available as the CellCiphr HepG2 assay kit (Millipore).Digital images of each well were captured using a Cellomics ArrayScan VTI (Thermo Scientific Cellomics) (0.8 NA objective, 0.63x optical coupler, and XF-93 filter set) at 20x magnification. The images were acquired using the autofocus feature of the ArrayScan instrument, which entails the following steps. First, the camera focuses on channel 1 (Hoechst 33342), where nuclei are identified. Second, a Z offset of 1 um is used for capturing mitochondria (MitoTracker Red). […]

| Compound | AC50 | outcome |
| --- | --- | --- |
| O=P(Oc1ccccc1)(Oc1ccccc1)Oc1ccccc1 | 70.9 µM (active) |  |
| CCNc1nc(Cl)nc(NC(C)(C)C)n1 |  | inactive |
| Cc1ccc(N)cc1N |  | inactive |
| CN(C)C(=O)Cl |  | inactive |
| CC(Cl)(Cl)C(=O)O |  | inactive |
| O=P1(N(CCCl)CCCl)NCCCO1 (stereo not given) |  | inactive |
| O=C(O)C(Cl)Cl |  | inactive |
| O=C(O)C1C(C(=O)O)C2(Cl)C(Cl)=C(Cl)C1(Cl)C2(Cl)Cl (stereo not given) |  | inactive |
| c1ccc2c(c1)Nc1ccccc1S2 |  | inactive |
| CCC1(c2ccccc2)C(=O)N=C(O)NC1=O (stereo not given) |  | inactive |
| CC(C)(C)c1ccc(O)cc1 |  | inactive |
| CCOP(=S)(OCC)SCSCC | 107 µM (active) |  |
| Cc1ccc(O)cc1C |  | inactive |
| O=[N+]([O-])c1ccccc1 |  | inactive |
| [N-]=[N+]=[N-] |  | inactive |
| COCCOCCO |  | inactive |
| Nc1ccc(Cl)cc1 |  | inactive |
| Cc1ccc([N+](=O)[O-])cc1C |  | inactive |
| CCOP(=S)(Oc1ccc([N+](=O)[O-])cc1)c1ccccc1 (stereo not given) |  | inactive |
| O=[N+]([O-])c1ccc(Cl)c(Cl)c1 |  | inactive |

| Compound | AC50 | outcome |
| --- | --- | --- |
| Cc1cccc(N)c1 |  | inactive |
| CCN(CC)c1ccccc1 |  | inactive |
| ClC(Cl)c1ccccc1 |  | inactive |
| Nc1cc2c3c(c1)C(c1ccccc1)=N[C@@H](NC(=O)c1cccnc1)C(=O)N3CC2 |  | inactive |
| c1ccc(OP(Oc2ccccc2)Oc2ccccc2)cc1 |  | inactive |
| CCCCN(CCCC)N=O |  | inactive |
| CSC(C)(C)C=NO |  | inactive |
| c1cc2c3c(cccc3c1)CC2 |  | inactive |
| CCOS(=O)(=O)OCC |  | inactive |
| CCCCN(CCCC)SN(C)C(=O)Oc1cccc2c1OC(C)(C)C2 | 66.8 µM (active) |  |
| ClC(Cl)(Cl)c1ccccc1 |  | inactive |
| CC(Cc1ccc(OCC(=O)O)cc1)NCC(O)c1csc(C(F)(F)F)n1 (stereo not given) |  | inactive |
| CC(C)(C)OOC(C)(C)C |  | inactive |
| Nc1ccc2ccccc2c1 |  | inactive |
| CCCN(CCC)c1c([N+](=O)[O-])cc(C(C)C)cc1[N+](=O)[O-] |  | inactive |
| ClC1=C(Cl)C2(Cl)C3C(Cl)C(Cl)CC3C1(Cl)C2(Cl)Cl (stereo not given) | 72.8 µM (active) |  |
| CCCCCCCc1ccc(O)cc1 |  | inactive |
| CCC(C)(C)c1ccc(O)cc1 |  | inactive |
| CCCCc1ccccc1 |  | inactive |
| c1nc[nH]n1 |  | inactive |

Reference: PubChem BioAssay (EPA / NIEHS)
